Bioassay records: PubChem, several laboratories
14-3-3 Bad PPI: disrupts binding of bovine 14-3-3 zeta to phospho-Bad peptide. 220,000 tested, 0.71% active. TR-FRET 14-3-3zeta/Dy647-pBad peptide displacement, 1 h. P63103. inhibition, % at 21.7 µM;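 active = inhibition above about 70%, limit read from the data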;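 note: 0% = full 14-3-3 plus peptide FRET controls and 100% = background without 14-3-3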
p47phox inh: blocks human p47phox regulatory protein of NADPH oxidases; p47phox/p22phox peptide binding, fluorescence polarization, 2 h; inhibition, % at 24.7 µM; 220,000 tested, 0.53% active; AID 1274;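 note: 0% = p47phox with labelled peptide and 100% = labelled peptide alone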
Target sequence (P14598 whole entry, looked up): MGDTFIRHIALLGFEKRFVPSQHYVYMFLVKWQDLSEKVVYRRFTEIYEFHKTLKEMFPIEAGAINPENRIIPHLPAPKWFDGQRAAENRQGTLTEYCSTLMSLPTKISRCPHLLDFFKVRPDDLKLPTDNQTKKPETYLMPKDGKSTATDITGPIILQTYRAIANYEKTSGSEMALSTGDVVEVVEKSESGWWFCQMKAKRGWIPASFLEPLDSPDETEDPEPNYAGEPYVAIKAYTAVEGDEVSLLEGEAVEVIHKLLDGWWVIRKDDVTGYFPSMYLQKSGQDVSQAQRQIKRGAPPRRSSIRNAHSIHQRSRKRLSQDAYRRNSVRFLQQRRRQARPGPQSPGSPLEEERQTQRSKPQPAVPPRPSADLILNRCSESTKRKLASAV
Mcl1-Noxa inh: Mcl-1/Noxa interaction inhibition; AID 1022; inhibition, % at 21.7 µM; TR-FRET Mcl-1/Noxa peptide binding, 2 h; 220,000 tested, 1.5% active;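 active = compounds that cut the protein-peptide binding signal by more than 50% relative to plate controls in a single-dose test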;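 note: His-tagged Mcl-1 with rhodamine Noxa BH3 peptide and terbium anti-His antibody; 0% = Mcl-1 plus Noxa peptide wells and 100% = peptide-only wells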
eIF4E-4G inh: inhibitors of eIF4E and eIF4G interaction in translation initiation; AID 782; P63073+Q04637; inhibition, % at 21.7 µM; 220,000 tested, 0.37% active; TR-FRET eIF4E-eIF4GI(517-606) binding, 2 h;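 note: 0% = full FRET control wells and 100% = background wells lacking eIF4GI fragment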
Mcl-1 Bim block: human Bim-Mcl-1 interaction inhibition | Q07820 | Bead-based flow cytometry, Bim peptide-Mcl-1 binding | inhibition, % at 10 µM | 190,000 tested, 0.1% active | AID 1009; in the data active = inhibition above about 40%;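 note: 0% = no compound tracer wells and 100% = peptide blocker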
Mcl1 Bid PPI: Mcl-1/Bid interaction inhibition; Q07820; TR-FRET Mcl-1/Bid-Dy647 peptide binding, 1536-well; inhibition, % at 21.7 µM; 220,000 tested, 0.97% active; AID 1021;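 active = compounds that cut the binding signal by more than half at the single screening dose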;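 note: His-tagged Mcl-1 with europium anti-His antibody binding Bid BH3 peptide; 0% = Mcl-1 plus peptide wells and 100% = peptide-only wells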
Active calls of the source: *; / = no result given; [ ] = dose if it differs, or a comment. An excerpt weighted towards active compounds, which were near 3.4% of everything screened.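 Rule for the calls, unless noted: active = inhibition above about 30% (limit read from the data); inactive = the rest.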

SMILES	14-3-3 Bad PPI	p47phox inh	Mcl1-Noxa inh	eIF4E-4G inh	Mcl-1 Bim block	Mcl1 Bid PPI
O=C(Nc1ccc(Cl)cc1)/C(=C/c1ccc([N+](=O)[O-])cc1)c1nc2ccccc2s1	-2	-6	11	11	-2	-37
O=C(Cn1c2ccc(F)cc2c2nc3n(c(=O)c21)CCS3)Nc1ccccc1C(F)(F)F	81*	10	-43	18	-1	32
CCn1c(SCC(=O)Nc2nc(-c3ccc(C)cc3)cs2)nnc1-c1ccccc1	19	-15	-7	-5	-1	6
Nc1ccc2c(c1)nc(Cc1ccccc1)n2CCO	-10	-2	8	2	0	-49
Cc1cc(C)cc(C(=O)N2CCN(c3ccccn3)CC2)c1	-6	-9	2	-2	-1	-26
Brc1ccccc1OCCCCn1cnc2ccccc21	-3	-8	8	1	-3	-4
OCC[C@H]1C[C@@H](O)[C@H](O)[C@]2(CCCCO2)O1	-1	-2	-5	-5	/	-55
CC(C(O)C12CC3CC(CC(C3)C1)C2)N1CCCCC1 (stereo not given)	-3	-5	5	1	0	-21
O=[N+]([O-])c1cc(CN2CCOCC2)c2cccnc2c1O	17	0	94*	33*	-1	-16
CN(C)c1cccc2c1c(NC(=O)c1ccc(Cl)cc1)nn2C	-9	-19	18	7	/	-7
CCOC(=O)c1ccc(NC(=O)C2CCN(S(=O)(=O)CC)CC2)cc1	4	-10	-15	-3	-1	-2
CC(C)n1cnc2cc(NCc3ccccn3)ccc21	-1	-4	1	-8	-1	-41
O=C(CSc1ccccn1)NC1CCCC1	-1	8	-4	4	-1	-5
CCC(C)N1C(=O)CN(C2CCCCCC2)C(=O)C1c1ccccc1F (stereo not given)	-10	1	2	1	-2	-11
CC(=O)Nc1ccc(S(=O)(=O)Nc2nc3ccccc3nc2Nc2cccc(S(N)(=O)=O)c2)cc1	1	-13	6	1	/	-3
CCN(CC)S(=O)(=O)c1cccc(C(=O)Nc2ccc3c(c2)OCO3)c1	-2	3	-6	1	1	-4
COc1ccccc1-n1ccnc1SCC(=O)NCc1ccco1	-5	-5	-4	-3	-3	-15
Oc1ccc(N2CCN(c3ncnc4sc(-c5ccccc5)cc34)CC2)cc1	-5	-5	87*	9	2	15
CCN=C(N/N=C/c1ccc([N+](=O)[O-])cc1)SC	65	-5	29	31*[fluorescence artefact?]	0	14
COc1ccc(C(C)=O)cc1COC(=O)CNC(=O)c1ccc(Cl)cc1	11	194*	0	-1	1	3
Cc1cc(N2C(=O)C=CC2=O)c([N+](=O)[O-])cc1C	-4	18	50	12	-12	57*
COc1ccc(N2CCN(C(C)C(=O)N3CCCC3)CC2)cc1 (stereo not given)	79*	-1	29	10	-1	20
O=C(Nc1nc(-c2cccc3ccccc23)cs1)c1ccc2c(c1)S(=O)(=O)c1ccccc1C2=O	15	20	62*	7	0	28
COCCn1c(SCC(=O)Nc2ccccc2C)nc2c(oc3ccccc32)c1=O	30	29	5	8	-4	54*
CN(C)C(=O)N(CCCN1CCOCC1)Cc1cccc2ccccc12	6	-5	2	-1	/	-21
SMILES	14-3-3 Bad PPI	p47phox inh	Mcl1-Noxa inh	eIF4E-4G inh	Mcl-1 Bim block	Mcl1 Bid PPI
O=C(O)/C=C/C(=O)Nc1ccc(NC(=O)c2ccccc2)c(Cl)c1	96*	-13	16	2	2	-10
Cc1cc(NC(=O)/C=C/c2ccccc2Cl)n(-c2nc3ccccc3[nH]2)n1	24	-1	-19	2	0	66*
Oc1cccc(C(O)CNCc2ccc(-c3ccccc3)cc2)c1 (stereo not given)	77*	-24	20	1	0	4
O=C(Nc1cccc2nsnc12)c1ccc(-c2ccc(Br)cc2)o1	-6	-53	27	-3	-1	63*
CCn1nc([N+](=O)[O-])c(C(C#N)c2nc3cc(C(F)(F)F)ccc3s2)c(Cl)c1=O (stereo not given)	/	-29	90*	/	4	36
CCN(CC)CCn1nc2c3c(cccc3c1=O)-c1ccccc1-2	5	0	70*	2	-1	-3
Cc1ccc(N(C(C)C(=O)Nc2cccc(N(C)S(C)(=O)=O)c2)S(C)(=O)=O)cc1 (stereo not given)	-9	-1	18	-2	-2	-2
